# According to ChEMBL document CHEMBL3988442, “University of Dundee, Small-Polar-MMV Screening Library” (2021):
# For some of these results: Entries with a potency or affinity are not part of this list.
# Legend:
# Design in all cases: scale not given: direction of the effect not stated beside the values
# [1] = biological target: Protein translocase subunit SecA (Escherichia coli (strain K12)) (UniProt P10408); experiment: Assay to Identify E. coli SecA ATPase Inhibitors; assay type: functional; settings: 30 µM
# Sequence of Protein translocase subunit SecA (Escherichia coli (strain K12)) (P10408 whole entry): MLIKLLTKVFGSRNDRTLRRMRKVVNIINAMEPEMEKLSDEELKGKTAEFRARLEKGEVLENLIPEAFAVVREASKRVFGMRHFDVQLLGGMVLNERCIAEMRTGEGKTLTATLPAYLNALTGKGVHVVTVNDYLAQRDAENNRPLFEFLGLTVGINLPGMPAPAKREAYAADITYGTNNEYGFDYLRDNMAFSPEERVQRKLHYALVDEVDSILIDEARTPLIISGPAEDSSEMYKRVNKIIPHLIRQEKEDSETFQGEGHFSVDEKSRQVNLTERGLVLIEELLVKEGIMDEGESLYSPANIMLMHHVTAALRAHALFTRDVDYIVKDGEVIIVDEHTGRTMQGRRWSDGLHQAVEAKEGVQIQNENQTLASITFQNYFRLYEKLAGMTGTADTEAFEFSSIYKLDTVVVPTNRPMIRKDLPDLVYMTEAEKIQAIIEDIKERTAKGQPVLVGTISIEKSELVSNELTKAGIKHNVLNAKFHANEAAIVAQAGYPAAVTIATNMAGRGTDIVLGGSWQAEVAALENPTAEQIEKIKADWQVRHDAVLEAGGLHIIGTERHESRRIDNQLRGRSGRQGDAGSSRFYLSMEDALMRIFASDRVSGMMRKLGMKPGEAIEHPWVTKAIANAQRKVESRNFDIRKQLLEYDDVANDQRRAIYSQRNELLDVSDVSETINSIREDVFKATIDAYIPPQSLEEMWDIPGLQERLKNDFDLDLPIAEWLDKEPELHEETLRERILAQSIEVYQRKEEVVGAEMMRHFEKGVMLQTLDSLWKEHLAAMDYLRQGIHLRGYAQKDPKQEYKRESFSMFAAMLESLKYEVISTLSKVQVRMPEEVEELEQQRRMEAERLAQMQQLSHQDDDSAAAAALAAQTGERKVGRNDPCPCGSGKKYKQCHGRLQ
# [2] = biological target: T1, Ubiquitin-activating enzyme e1, putative (Leishmania donovani (strain BPK282A1)) (UniProt E9BSI1); experiment: Leishmania donovani Ubiquitin Activating Enzyme (LdE1); assay type: functional; settings: 30 µM
# T1 sequence (whole entry): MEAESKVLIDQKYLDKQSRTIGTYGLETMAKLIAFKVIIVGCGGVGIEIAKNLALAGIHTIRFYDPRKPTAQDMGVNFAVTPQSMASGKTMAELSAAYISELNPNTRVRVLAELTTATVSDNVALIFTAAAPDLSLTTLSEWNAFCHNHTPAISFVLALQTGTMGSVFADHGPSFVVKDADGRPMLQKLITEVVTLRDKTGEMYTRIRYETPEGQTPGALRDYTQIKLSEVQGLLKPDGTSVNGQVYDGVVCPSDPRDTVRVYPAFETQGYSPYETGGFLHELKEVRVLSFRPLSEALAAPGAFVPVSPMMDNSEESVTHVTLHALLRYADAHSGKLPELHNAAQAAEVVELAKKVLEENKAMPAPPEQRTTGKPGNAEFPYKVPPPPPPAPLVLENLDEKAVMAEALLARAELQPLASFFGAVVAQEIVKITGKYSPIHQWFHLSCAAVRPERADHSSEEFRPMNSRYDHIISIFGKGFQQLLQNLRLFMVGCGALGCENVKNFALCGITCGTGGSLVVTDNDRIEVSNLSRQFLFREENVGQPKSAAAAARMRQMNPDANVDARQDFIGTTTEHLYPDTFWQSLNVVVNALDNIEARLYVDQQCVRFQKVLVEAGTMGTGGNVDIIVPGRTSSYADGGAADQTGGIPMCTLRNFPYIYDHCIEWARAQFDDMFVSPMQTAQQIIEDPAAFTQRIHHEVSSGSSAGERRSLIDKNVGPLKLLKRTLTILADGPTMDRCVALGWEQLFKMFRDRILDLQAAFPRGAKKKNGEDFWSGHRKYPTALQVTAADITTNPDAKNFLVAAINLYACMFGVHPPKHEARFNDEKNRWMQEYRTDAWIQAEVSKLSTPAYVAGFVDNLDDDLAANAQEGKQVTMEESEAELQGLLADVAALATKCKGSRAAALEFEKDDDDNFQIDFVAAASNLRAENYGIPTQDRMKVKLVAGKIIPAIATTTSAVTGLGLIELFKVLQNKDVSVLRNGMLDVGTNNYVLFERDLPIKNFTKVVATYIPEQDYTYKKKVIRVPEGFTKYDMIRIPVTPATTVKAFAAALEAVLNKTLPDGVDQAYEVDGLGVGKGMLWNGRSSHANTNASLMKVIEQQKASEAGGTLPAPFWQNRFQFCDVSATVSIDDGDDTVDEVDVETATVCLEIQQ
# [3] = biological target: AMP-activated protein kinase, AMPK (Homo sapiens) (UniProt P54646+O43741+P54619+Q9UGJ0+Q9Y478+Q13131+Q9UGI9); experiment: AMP-dependent Kinase enzyme assay. An in vitro enzyme assay that detects ADP turnover that is directly proportional to AMPK activity. This uses naive AMPK that is activated during the assay with MK-8722; assay type: functional; settings: 30 µM
# [4] = biological target: Sialic acid-binding Ig-like lectin 9 (Homo sapiens) (UniProt Q9Y336); experiment: Hs-Siglec9 ALPHAscreen SOP 20170721; settings: 10 µM
# Sequence of Sialic acid-binding Ig-like lectin 9 (Homo sapiens) (Q9Y336 whole entry): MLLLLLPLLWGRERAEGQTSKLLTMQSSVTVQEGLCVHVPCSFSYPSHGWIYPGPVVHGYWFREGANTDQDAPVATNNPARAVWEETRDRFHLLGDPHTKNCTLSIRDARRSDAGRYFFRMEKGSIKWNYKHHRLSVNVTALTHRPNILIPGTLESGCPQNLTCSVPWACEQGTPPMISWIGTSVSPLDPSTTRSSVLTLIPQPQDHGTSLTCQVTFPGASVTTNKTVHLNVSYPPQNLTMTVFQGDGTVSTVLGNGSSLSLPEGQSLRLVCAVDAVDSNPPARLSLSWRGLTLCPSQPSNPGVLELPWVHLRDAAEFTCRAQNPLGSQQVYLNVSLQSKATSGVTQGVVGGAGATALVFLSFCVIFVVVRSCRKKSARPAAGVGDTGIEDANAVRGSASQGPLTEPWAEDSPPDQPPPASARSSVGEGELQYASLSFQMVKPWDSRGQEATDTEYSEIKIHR
# Trypanosoma cruzi = experiment: Trypanosoma cruzi phosphomannomutase and mannose-1-phosphate guanylyltransferase assay; assay type: functional; settings: 10 µM
# [5] = biological target: T2, Arginase-2, mitochondrial (Homo sapiens) (UniProt P78540); experiment: in vitro enzyme assay to detect the production of urea directly proportional to the activity of Arginase II; assay type: functional; settings: 33.3 µM; also: in the data most compounds retested in dose-response had high values
# T2 sequence (whole entry): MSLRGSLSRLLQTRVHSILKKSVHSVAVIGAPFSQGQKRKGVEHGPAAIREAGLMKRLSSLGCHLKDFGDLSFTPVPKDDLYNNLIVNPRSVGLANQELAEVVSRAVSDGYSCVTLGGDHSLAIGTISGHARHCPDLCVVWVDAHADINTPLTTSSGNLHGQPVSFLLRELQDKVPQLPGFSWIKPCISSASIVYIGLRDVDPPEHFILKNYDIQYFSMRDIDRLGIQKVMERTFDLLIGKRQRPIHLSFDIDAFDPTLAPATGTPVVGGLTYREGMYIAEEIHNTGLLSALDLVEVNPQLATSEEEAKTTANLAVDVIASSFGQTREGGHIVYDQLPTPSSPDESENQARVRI
# [6] = biological target: T3, Proteasome subunit beta (Trypanosoma cruzi) (UniProt O96673); experiment: Trypanosoma cruzi proteasome chymotrypsin-like activity (TcProtChymo) assay.; also: in the data most compounds retested in dose-response had high values; assay type: functional; settings: 9.37 µM
# T3 sequence (whole entry): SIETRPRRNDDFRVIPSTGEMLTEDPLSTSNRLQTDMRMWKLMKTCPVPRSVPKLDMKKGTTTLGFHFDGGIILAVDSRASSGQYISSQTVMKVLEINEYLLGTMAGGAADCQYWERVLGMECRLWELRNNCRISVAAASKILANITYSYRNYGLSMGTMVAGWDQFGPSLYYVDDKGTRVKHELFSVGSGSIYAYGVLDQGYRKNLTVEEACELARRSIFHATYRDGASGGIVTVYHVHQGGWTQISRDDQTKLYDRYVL
# Homo sapiens = species on record: Homo sapiens; experiment: To identify inhibition of the IFN signalling (Jak-Stat) pathway via expression of an eGFP reporter gene under the control of an IFN-stimulated response element (ISRE) containing MxA promoter.; assay type: functional; settings: 30 µM
# [7] = biological target: T4, Tyrosyl-tRNA synthetase, putative (Trypanosoma cruzi (strain CL Brener)) (UniProt Q4DSP6); experiment: Trypanosoma cruzi tyrosyl tRNA synthetase (TcYRS) _High Tyrosine SOP; assay type: functional; settings: 30 µM; also: in the data most compounds retested in dose-response had high values
# T4 sequence (whole entry): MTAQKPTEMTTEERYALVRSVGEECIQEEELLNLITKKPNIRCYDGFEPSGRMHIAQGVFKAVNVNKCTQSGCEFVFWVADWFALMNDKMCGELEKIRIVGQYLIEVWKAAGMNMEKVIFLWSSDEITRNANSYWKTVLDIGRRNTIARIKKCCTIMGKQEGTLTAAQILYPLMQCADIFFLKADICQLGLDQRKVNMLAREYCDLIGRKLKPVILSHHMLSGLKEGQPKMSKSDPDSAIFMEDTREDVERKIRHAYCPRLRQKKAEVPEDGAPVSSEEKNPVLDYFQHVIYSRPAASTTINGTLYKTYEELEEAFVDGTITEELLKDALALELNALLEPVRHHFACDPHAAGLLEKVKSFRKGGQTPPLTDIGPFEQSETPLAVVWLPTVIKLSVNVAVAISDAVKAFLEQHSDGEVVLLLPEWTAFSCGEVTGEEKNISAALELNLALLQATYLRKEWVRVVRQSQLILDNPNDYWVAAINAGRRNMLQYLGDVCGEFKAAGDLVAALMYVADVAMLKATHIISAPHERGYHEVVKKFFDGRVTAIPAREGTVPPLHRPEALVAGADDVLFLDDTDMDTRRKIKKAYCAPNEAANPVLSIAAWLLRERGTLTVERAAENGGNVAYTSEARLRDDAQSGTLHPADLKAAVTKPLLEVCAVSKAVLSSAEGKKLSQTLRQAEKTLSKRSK
# [8] = biological target: T4, Tyrosyl-tRNA synthetase, putative (Trypanosoma cruzi (strain CL Brener)); experiment: Trypanosoma cruzi tyrosyl tRNA synthetase (TcYRS) SOP; assay type: functional; settings: 30 µM
# [9] = biological target: Chromo domain-containing protein 1 (Saccharomyces cerevisiae (strain ATCC 204508 / S288c) (Baker's yeast)) (UniProt P32657); experiment: ScCHD-1 Enzyme Inhibition Assay; assay type: functional; settings: 30 µM; also: in the data most compounds retested in dose-response had high values
# Sequence of Chromo domain-containing protein 1 (Saccharomyces cerevisiae (strain ATCC 204508 / S288c) (Baker's yeast)) (P32657 whole entry, the tested form may be a part): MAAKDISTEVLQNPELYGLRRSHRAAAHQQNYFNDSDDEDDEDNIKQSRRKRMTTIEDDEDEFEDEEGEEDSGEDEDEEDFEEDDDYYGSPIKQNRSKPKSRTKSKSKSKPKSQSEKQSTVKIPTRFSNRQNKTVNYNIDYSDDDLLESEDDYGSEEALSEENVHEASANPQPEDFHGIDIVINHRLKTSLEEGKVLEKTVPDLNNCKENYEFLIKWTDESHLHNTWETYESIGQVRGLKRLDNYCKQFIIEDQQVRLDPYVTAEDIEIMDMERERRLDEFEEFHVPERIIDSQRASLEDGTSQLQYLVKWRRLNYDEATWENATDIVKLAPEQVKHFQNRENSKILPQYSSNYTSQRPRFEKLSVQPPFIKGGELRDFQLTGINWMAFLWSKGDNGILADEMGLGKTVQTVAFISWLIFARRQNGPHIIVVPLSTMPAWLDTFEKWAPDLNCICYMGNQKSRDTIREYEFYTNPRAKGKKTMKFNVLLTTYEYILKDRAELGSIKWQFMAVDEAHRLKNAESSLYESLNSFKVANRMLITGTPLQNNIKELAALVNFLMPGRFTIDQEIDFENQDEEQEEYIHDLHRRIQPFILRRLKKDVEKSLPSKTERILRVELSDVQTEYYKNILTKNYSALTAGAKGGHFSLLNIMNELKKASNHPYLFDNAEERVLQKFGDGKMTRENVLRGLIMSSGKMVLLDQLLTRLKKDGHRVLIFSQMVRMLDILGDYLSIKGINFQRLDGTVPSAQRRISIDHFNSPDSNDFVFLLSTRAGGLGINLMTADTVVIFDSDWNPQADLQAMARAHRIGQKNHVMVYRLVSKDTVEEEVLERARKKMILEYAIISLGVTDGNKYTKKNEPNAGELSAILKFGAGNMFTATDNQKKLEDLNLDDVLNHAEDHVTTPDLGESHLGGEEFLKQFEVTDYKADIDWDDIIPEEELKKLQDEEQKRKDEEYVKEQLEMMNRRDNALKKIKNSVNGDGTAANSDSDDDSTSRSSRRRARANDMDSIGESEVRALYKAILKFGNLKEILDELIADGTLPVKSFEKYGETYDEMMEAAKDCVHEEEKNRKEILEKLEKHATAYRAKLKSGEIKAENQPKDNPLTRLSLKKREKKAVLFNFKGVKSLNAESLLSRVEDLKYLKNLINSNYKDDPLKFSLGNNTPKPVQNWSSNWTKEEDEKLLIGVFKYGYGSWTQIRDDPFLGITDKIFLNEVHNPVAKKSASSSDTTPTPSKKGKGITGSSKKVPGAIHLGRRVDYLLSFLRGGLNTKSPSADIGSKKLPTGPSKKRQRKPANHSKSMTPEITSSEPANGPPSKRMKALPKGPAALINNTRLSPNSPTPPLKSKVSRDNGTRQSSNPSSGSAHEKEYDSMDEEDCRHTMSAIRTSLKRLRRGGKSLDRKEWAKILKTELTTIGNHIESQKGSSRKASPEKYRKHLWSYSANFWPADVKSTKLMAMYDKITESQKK
smiles,measurement,setting,value
CCS(=O)(=O)N1Cc2nccn2CC(COc2cccnc2)C1 (stereo not drawn),Percent Effect,[1],-5.39%
same,Percent Effect,[2],10.7%
same,Percent Effect,[3],-4.67%
same,Percent Effect,[4],3.69%
same,Percent Effect,Trypanosoma cruzi,3.48%
same,Percent Effect,[5],-35.7%
same,Percent Effect,[6],15.4%
same,Percent Effect,Homo sapiens,3.42%
same,Percent Effect,[7],7.29%
same,Percent Effect,[8],12.5%
same,Percent Effect,[9],-8.7%
O=C(CN1CCC(c2ccnn2CCO)CC1)NCC1CC1,Percent Effect,[1],-2.3%
same,Percent Effect,[2],17.7%
same,Percent Effect,[3],-5.47%
same,Percent Effect,[4],0.194%
same,Percent Effect,Trypanosoma cruzi,2.36%
same,Percent Effect,[5],0.76%
same,Percent Effect,[6],6.96%
same,Percent Effect,Homo sapiens,-2.19%
same,Percent Effect,[7],8.37%
same,Percent Effect,[8],29.1%
same,Percent Effect,[9],-5.59%
COc1cc(C(=O)N2CCCC(CNS(C)(=O)=O)C2)cc(OC)c1C (stereo not drawn),Percent Effect,[1],-5.54%
same,Percent Effect,[2],13.5%
same,Percent Effect,[3],77.8%
same,Percent Effect,[4],-1.48%
same,Percent Effect,Trypanosoma cruzi,2.74%
same,Percent Effect,[5],0.802%
same,Percent Effect,[6],1.26%
same,Percent Effect,Homo sapiens,11%
same,Percent Effect,[7],7.39%
same,Percent Effect,[8],16.1%
same,Percent Effect,[9],-4.09%
CC(=O)N1CCCN(C(=O)c2oc(Br)cc2C)CC1,Percent Effect,[1],-0.989%
same,Percent Effect,[2],10.8%
same,Percent Effect,[3],-1.11%
same,Percent Effect,[4],15.2%
same,Percent Effect,Trypanosoma cruzi,2.12%
same,Percent Effect,[5],6.19%
same,Percent Effect,[6],21.4%
same,Percent Effect,Homo sapiens,4.33%
same,Percent Effect,[7],2.65%
same,Percent Effect,[8],17.1%
same,Percent Effect,[9],-7.7%
Cc1cc(C)cc(-c2cccc(CC3(C(=O)O)CCOCC3)c2)c1,Percent Effect,[1],-0.147%
same,Percent Effect,[2],4.05%
same,Percent Effect,[3],37.7%
same,Percent Effect,[4],5.76%
same,Percent Effect,Trypanosoma cruzi,-8.1%
same,Percent Effect,[5],-9.05%
same,Percent Effect,[6],15.1%
same,Percent Effect,Homo sapiens,31.5%
same,Percent Effect,[7],-26.9%
same,Percent Effect,[8],-45.5%
same,Percent Effect,[9],-6.99%
O=C(NCCNc1ccc(C(F)(F)F)cn1)c1ccc(Br)cc1F,Percent Effect,[1],-3.12%
same,Percent Effect,[2],10.4%
same,Percent Effect,[3],7.24%
same,Percent Effect,[4],-16.8%
same,Percent Effect,Trypanosoma cruzi,-5.39%
same,Percent Effect,[5],-2.74%
same,Percent Effect,[6],11.9%
same,Percent Effect,Homo sapiens,6.29%
same,Percent Effect,[7],3.81%
same,Percent Effect,[8],14.1%
same,Percent Effect,[9],-26.3%
Cn1ccc(NC(=O)Cc2cccc(F)c2)n1,Percent Effect,[1],-2.82%
same,Percent Effect,[2],5.41%
same,Percent Effect,[3],2.46%
same,Percent Effect,[4],-6.52%
same,Percent Effect,Trypanosoma cruzi,3.71%
same,Percent Effect,[5],-3.33%
same,Percent Effect,[6],12.3%
same,Percent Effect,Homo sapiens,15%
same,Percent Effect,[7],12.9%
same,Percent Effect,[8],13.4%
same,Percent Effect,[9],113%
O=C(NCCCN1CCOCC1)c1cc(-c2ccc3c(c2)CCO3)n[nH]1,Percent Effect,[1],-5.47%
same,Percent Effect,[2],-20%
same,Percent Effect,[3],-0.583%
same,Percent Effect,[4],0.426%
same,Percent Effect,Trypanosoma cruzi,2.36%
same,Percent Effect,[5],-15%
same,Percent Effect,[6],12.2%
same,Percent Effect,Homo sapiens,-4.93%
same,Percent Effect,[7],1.06%
same,Percent Effect,[8],-2.56%
same,Percent Effect,[9],-5.21%
